Among the data in article PMC7862700, “An all-to-all approach to the identification of sequence-specific readers for epigenetic DNA modifications on cytosine” are binding signal values, retold here.

Common to all, as to assay: DAPPL (digital affinity profiling via proximity ligation, sequencing); 10 mM Tris-HCl pH 7.5, 50 mM NaCl, 1 mM DTT, 4% glycerol, room temperature, 30 min; GST-TFs on glutathione beads, 16-mer random dsDNA library, 0.1% formaldehyde crosslink after washing; high values mean tight binding
Common to all, as to settings: protein: recombinant; tags: N-terminal GST; dsDNA, one strand shown

Test [1] deals with T1, FLI1 (Homo sapiens, UniProt Q01543 1-452).
T1 sequence: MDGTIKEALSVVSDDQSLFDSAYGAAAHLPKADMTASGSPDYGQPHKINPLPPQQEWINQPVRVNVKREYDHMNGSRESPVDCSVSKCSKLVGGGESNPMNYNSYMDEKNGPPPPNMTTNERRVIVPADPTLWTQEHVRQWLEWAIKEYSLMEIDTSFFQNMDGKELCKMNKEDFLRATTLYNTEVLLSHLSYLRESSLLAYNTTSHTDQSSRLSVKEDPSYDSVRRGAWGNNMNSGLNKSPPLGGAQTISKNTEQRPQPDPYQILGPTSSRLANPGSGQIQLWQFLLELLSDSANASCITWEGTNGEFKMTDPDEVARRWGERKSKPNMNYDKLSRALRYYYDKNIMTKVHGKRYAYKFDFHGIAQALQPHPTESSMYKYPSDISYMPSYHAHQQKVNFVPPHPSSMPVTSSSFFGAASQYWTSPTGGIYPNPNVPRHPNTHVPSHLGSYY
The procedure, abridged:
(§1)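 GST fusions of human transcription factors were expressed in yeast and captured with glutathione beads. Once given DNA barcodes and pooled alongside a tag-only sample, they were incubated for 30 min at room temperature with 200 nmole of a random double-stranded 16-mer DNA library in Tris/NaCl/DTT/glycerol buffer, then washed, crosslinked (0.1% formaldehyde), proximity-ligated, PCR-amplified and sequenced on an Illumina NextSeq500. The binding signal of each hexamer is its read frequency for a factor divided by its frequency for the tag-only sample.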

Test [2] deals with T2, ELK1 (Homo sapiens, UniProt P19419 1-428).
T2 sequence: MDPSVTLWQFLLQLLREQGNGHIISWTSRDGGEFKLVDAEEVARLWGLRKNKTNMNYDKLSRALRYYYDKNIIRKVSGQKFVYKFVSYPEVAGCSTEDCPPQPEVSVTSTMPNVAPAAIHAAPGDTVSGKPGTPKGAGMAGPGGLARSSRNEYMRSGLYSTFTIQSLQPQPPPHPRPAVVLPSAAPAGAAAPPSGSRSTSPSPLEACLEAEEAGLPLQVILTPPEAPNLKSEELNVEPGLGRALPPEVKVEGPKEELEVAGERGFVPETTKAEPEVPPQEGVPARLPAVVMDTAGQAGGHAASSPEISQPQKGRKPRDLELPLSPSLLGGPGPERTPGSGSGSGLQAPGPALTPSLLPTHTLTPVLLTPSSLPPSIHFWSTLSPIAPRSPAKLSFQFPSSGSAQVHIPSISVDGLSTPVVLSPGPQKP
In short, it runs like this: as §1

Test [3] concerns the target T3, GABPA (Homo sapiens, UniProt Q06546 1-454).
T3 sequence: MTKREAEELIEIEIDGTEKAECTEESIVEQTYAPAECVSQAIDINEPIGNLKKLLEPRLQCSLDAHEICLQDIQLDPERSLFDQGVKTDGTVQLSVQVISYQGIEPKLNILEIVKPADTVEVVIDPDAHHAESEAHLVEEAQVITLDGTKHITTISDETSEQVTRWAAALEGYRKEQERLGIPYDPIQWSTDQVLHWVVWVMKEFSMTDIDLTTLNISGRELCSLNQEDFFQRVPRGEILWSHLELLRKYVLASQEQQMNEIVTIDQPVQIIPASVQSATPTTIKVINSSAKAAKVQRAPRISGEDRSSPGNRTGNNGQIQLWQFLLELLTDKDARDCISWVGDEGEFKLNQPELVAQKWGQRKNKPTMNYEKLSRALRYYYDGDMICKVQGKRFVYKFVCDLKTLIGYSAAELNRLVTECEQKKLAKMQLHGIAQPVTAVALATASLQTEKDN
In short, it runs like this:
as §1

For test [4], the target named is T4, ERG (Homo sapiens, UniProt P11308 1-479).
T4 sequence: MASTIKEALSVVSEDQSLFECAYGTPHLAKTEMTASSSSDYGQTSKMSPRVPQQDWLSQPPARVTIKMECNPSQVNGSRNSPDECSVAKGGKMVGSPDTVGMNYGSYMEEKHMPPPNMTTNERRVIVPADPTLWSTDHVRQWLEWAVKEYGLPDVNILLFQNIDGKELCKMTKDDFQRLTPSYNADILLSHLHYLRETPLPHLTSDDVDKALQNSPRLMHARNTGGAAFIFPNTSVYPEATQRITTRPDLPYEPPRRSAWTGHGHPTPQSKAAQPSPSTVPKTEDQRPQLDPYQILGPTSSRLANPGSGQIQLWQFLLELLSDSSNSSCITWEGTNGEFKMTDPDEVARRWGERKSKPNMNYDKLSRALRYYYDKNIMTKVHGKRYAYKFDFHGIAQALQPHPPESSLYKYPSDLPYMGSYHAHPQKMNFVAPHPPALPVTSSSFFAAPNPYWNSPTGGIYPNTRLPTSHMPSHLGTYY
The procedure, abridged:
as §1

In test [5] the target is ELF1 (Homo sapiens, UniProt P32519 1-619). The procedure, abridged: as §1
Chain of ELF1 (P32519 whole entry): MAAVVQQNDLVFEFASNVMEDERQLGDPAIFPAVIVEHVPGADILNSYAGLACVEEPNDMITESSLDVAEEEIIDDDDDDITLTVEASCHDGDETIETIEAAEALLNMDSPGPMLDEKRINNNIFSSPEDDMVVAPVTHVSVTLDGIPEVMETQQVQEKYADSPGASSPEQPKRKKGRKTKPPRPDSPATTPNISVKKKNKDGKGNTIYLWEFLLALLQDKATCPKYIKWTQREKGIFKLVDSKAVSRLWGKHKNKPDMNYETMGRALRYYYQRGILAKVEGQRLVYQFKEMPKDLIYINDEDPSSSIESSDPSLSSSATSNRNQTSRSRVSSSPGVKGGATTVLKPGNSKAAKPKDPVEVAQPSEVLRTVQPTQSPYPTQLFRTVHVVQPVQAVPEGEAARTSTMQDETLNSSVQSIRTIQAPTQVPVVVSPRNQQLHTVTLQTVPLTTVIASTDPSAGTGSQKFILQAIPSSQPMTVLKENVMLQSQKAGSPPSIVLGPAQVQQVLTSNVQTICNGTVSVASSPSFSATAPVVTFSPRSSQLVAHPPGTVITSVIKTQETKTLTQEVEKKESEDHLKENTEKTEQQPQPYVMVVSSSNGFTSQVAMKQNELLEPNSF
Test [6] has as its target T5, EHF (Homo sapiens, UniProt Q9NZC4 1-300).
T5 sequence: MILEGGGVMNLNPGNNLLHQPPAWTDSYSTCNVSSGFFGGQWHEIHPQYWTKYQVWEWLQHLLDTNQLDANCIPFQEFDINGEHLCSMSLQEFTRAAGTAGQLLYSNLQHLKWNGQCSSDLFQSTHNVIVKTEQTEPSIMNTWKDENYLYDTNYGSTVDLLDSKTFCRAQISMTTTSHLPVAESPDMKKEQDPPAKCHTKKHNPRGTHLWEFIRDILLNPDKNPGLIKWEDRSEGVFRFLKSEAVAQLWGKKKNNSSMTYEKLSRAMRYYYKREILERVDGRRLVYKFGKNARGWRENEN
In short, it runs like this: as §1

Test [7] addresses SPI1 (Homo sapiens, UniProt P17947 1-270). The procedure, abridged:
as §1

Test [8] addresses SPIB (Homo sapiens, UniProt Q01892 1-262). The procedure, abridged:
as §1

In test [9] the target is T6, ELK3 (Homo sapiens, UniProt P41970 1-407).
T6 sequence: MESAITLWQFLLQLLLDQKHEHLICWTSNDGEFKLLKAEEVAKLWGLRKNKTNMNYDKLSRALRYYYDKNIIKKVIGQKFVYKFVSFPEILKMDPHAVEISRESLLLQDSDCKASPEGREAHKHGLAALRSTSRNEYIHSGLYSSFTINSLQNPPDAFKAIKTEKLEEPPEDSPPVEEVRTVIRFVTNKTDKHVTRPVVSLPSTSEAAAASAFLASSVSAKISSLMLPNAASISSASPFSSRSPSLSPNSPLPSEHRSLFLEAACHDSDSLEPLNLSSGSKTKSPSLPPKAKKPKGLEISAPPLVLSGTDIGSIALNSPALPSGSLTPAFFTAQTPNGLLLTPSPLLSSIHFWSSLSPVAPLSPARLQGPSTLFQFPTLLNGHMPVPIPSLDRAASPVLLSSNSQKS
The procedure, abridged:
as §1

The target of test [10] is T7, FEV (Homo sapiens, UniProt Q99581 1-238).
T7 sequence: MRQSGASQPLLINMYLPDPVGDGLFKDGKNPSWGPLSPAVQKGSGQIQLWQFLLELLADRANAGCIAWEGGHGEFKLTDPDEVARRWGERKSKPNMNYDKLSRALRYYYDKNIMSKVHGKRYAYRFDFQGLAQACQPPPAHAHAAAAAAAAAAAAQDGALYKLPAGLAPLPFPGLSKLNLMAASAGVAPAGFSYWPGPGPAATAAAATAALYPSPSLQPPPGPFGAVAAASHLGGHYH
The procedure, abridged: as §1

In test [11] the target is ETV5 (Homo sapiens, UniProt P41161 1-510). The procedure, abridged: as §1
Chain of ETV5 (P41161 whole entry): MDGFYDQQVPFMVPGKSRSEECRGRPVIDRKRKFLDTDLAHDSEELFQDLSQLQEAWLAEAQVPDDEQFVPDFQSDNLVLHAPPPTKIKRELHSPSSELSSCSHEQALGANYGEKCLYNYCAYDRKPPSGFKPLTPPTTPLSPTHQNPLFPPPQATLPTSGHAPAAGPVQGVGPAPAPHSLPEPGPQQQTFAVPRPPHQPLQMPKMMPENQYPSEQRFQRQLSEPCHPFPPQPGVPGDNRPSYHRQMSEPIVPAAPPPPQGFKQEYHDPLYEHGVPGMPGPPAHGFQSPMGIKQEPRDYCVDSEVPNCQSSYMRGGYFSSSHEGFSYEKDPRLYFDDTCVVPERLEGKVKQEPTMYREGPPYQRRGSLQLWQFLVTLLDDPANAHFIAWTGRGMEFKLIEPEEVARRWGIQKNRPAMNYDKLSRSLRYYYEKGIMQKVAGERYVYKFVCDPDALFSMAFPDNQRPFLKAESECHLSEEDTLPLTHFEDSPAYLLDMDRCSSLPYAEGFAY
Test [12] concerns the target T8, SPIC (Homo sapiens, UniProt Q8N5J4 1-248).
T8 sequence: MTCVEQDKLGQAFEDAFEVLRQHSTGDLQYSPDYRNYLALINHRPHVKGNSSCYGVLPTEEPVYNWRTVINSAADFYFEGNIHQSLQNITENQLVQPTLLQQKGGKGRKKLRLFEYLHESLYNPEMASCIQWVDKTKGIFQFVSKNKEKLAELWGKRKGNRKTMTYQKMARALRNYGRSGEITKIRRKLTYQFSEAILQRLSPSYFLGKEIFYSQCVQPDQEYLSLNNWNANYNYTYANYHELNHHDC
The procedure, abridged: as §1

Test [13] addresses ELF4 (Homo sapiens, UniProt Q99607 1-663). The procedure, abridged:
as §1

Test [14] deals with T9, ELK4 (Homo sapiens, UniProt P28324-2 1-405).
T9 sequence: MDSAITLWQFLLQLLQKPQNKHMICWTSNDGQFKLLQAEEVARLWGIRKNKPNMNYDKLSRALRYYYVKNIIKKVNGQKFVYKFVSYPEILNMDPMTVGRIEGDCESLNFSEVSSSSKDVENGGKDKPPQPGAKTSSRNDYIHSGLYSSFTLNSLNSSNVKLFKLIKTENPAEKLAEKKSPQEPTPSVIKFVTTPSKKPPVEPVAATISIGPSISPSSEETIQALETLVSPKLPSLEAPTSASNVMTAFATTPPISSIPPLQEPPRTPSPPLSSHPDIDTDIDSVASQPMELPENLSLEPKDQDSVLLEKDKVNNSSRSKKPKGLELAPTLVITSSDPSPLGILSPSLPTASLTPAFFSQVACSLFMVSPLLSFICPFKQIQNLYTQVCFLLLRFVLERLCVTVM
In short, it runs like this:
as §1

Test [15] concerns the target T10, ETV2 (Homo sapiens, UniProt O00321 1-342).
T10 sequence: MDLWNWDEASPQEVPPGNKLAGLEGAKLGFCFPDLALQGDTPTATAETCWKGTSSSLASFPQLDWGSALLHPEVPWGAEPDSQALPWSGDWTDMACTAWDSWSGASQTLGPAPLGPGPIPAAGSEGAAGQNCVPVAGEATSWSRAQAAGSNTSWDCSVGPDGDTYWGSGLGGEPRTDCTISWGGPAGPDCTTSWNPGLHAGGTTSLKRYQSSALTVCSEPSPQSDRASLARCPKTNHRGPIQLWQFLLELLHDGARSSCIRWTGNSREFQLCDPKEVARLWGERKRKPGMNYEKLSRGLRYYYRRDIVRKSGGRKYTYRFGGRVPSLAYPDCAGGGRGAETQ
The procedure, abridged:
as §1

Test [16] concerns the target T11, ELF3 (Homo sapiens, UniProt P78545 1-371).
T11 sequence: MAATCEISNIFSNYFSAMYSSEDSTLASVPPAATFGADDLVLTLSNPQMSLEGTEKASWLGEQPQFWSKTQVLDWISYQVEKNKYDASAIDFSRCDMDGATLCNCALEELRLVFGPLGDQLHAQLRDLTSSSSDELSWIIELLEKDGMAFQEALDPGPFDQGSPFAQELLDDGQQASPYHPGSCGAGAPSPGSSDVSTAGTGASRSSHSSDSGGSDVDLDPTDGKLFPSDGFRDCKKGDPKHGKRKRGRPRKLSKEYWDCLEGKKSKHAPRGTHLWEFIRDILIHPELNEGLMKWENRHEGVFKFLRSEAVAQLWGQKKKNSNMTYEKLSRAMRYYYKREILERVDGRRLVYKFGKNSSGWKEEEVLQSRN
The procedure, abridged: as §1

Test [17] has as its target ETV1 (Homo sapiens, UniProt P50549 1-477). In short, it runs like this: as §1

Chain of SPIB (Q01892 whole entry): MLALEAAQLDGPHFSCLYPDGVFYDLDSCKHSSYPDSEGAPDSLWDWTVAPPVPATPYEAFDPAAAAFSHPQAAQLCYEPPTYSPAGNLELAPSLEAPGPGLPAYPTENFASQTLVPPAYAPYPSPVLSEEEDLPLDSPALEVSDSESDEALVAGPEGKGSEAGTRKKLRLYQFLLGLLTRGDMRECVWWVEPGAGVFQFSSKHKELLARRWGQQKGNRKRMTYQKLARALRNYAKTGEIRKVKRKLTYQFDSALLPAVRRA
Chain of ELF4 (Q99607 whole entry): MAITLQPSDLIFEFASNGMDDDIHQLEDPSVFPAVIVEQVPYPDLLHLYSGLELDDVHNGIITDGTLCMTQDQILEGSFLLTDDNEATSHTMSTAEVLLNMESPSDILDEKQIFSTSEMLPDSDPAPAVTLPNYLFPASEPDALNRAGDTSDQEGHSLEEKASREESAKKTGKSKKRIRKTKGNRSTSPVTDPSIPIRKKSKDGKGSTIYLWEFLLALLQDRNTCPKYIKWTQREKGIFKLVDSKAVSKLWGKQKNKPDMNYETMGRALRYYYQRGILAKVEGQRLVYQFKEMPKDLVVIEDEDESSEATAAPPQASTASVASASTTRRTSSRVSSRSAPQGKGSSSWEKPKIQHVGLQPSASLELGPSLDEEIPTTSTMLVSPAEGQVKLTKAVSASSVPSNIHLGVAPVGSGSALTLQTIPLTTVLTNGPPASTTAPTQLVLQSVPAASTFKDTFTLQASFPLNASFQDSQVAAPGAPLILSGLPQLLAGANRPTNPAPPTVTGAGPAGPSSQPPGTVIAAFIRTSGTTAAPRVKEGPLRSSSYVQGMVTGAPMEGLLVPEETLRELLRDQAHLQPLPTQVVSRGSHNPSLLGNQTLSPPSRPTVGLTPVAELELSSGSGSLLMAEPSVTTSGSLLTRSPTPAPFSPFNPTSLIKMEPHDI
Chain of ETV1 (P50549 whole entry): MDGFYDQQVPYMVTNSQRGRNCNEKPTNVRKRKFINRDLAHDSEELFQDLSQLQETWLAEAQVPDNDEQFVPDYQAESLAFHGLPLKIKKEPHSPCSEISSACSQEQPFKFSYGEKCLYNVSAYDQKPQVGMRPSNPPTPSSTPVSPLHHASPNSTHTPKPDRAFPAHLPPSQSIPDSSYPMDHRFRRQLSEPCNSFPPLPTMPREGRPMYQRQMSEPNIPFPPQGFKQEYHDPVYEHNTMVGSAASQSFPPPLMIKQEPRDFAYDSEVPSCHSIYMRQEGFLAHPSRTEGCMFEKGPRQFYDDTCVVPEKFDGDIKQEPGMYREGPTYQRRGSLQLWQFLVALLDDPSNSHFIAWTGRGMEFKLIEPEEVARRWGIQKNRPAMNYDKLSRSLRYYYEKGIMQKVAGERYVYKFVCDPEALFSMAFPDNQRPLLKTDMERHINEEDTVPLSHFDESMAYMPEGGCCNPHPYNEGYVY

Regarding GTTCAT, the binding signal in test [1] was 1.19 fold enrichment (6-mer frequency, TF over GST control); in test [2] it was 1.25 fold enrichment (6-mer frequency, TF over GST control); in [3], 1.19 fold enrichment (6-mer frequency, TF over GST control); in [4], 1.1 fold enrichment (6-mer frequency, TF over GST control); in test [5] it was 1.13 fold enrichment (6-mer frequency, TF over GST control); in test [6] it was 1.17 fold enrichment (6-mer frequency, TF over GST control). Moreover, the binding signal was 1.18 fold enrichment (6-mer frequency, TF over GST control) in test [7]; 1.14 fold enrichment (6-mer frequency, TF over GST control) in test [8]; 1.15 fold enrichment (6-mer frequency, TF over GST control) in test [9]; 1.1 fold enrichment (6-mer frequency, TF over GST control) in test [10]; 1.16 fold enrichment (6-mer frequency, TF over GST control) in test [11]; 1.15 fold enrichment (6-mer frequency, TF over GST control) in [12]. Also, the binding signal is 1.18 fold enrichment (6-mer frequency, TF over GST control) in test [13]; 1.2 fold enrichment (6-mer frequency, TF over GST control) in test [14]; 1.01 fold enrichment (6-mer frequency, TF over GST control) in [15]; 1.04 fold enrichment (6-mer frequency, TF over GST control) in test [16]; 1.12 fold enrichment (6-mer frequency, TF over GST control) in [17].

In the case of GAAGTG, the binding signal in test [1] is 1.46 fold enrichment (6-mer frequency, TF over GST control); in [2], 1.7 fold enrichment (6-mer frequency, TF over GST control); in [3] it was 1.49 fold enrichment (6-mer frequency, TF over GST control); in test [4], 1.87 fold enrichment (6-mer frequency, TF over GST control); in test [5], 1.52 fold enrichment (6-mer frequency, TF over GST control); in test [6] it was 1.71 fold enrichment (6-mer frequency, TF over GST control). In addition, the binding signal in test [7] was 2.8 fold enrichment (6-mer frequency, TF over GST control); in test [8] it was 1.61 fold enrichment (6-mer frequency, TF over GST control); in test [9], 1.75 fold enrichment (6-mer frequency, TF over GST control); in [10], 1.88 fold enrichment (6-mer frequency, TF over GST control); in [11] it was 1.73 fold enrichment (6-mer frequency, TF over GST control); in test [12], 2.01 fold enrichment (6-mer frequency, TF over GST control). The binding signal in test [13] was 1.6 fold enrichment (6-mer frequency, TF over GST control); in [14], 1.32 fold enrichment (6-mer frequency, TF over GST control); in [15], 1.65 fold enrichment (6-mer frequency, TF over GST control); in [16], 1.65 fold enrichment (6-mer frequency, TF over GST control); in [17], 1.86 fold enrichment (6-mer frequency, TF over GST control).
